Laboratory results from PubChem BioAssay.
Activity calls are given as the source filed them.

Assays:
[1] = E. coli DRC41 culture turbidity changes, primary screen, E. coli filamentation inducer project, strain DRC41, OD650, 48 h (AID 1152);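 also: E. coli MC1000 strain DRC41 lacking acrAB efflux pump and sulA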; settings: E. coli DRC41 (acrAB sulA), higher = more signal, called active from +8 up or from −8 down
[2] = small-molecule binders of probe aLefty1, primary screen, biochemical, small-molecule microarray, 635/667 nm fluorescence (AID 1153); settings: higher = more signal;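 also: score merges spot fluorescence with signal-to-noise ratio from the scanned slide images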
[3] = PSAC antagonists in infected red cells, primary screen, cell-based, P. falciparum Indochina, OD700, 1 h (AID 1154); settings: P. falciparum Indochina infected RBC osmotic lysis, higher = more signal, called active from +8 up or from −8 down
[4] = PSAC antagonists in infected red cells, primary screen, cell-based, P. falciparum Indochina, OD700, 2 h (AID 1155);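 also: lysis reports solute entry through the parasite surface anion channel PSAC; channel blockers reduce lysis of infected cells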; settings: P. falciparum Indochina infected erythrocytes, osmotic lysis OD700; higher = more signal, called active from +8 up or from −8 down
[5] = osmotic lysis modulators in infected erythrocytes, primary screen, PSAC antagonist project, cell-based, P. falciparum Indochina, OD700, 3 h (AID 1156); settings: higher = more signal, called active from +8 up or from −8 down
[6] = PSAC antagonists in infected red cells, primary screen, cell-based, P. falciparum Indochina, OD700, 18 h (AID 1157); settings: P. falciparum Indochina infected erythrocytes, osmotic lysis OD700, 18 h; higher = more signal, called active from +8 up or from −8 down
[7] = modulators of S6 phosphorylation in cells, primary screen, cell-based, A549, cytoblot, luminescence, serum-stimulated (AID 1158); settings: A549 phospho-S6 cytoblot, 5 h, higher = more signal;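 also: serum-stimulated A549 lung adenocarcinoma cells; signal is phosphorylated S6 detected by cytoblot immunostaining with HRP secondary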
[8] = target: NADPH oxidase 2 (Homo sapiens) (UniProt P04839); test: NOX2-dependent H2O2 signal modulators, primary screen, NOX inhibitor project, cell-based, HEK293-NOX2, PMA-stimulated, Amplex Red fluorescence (AID 1159); settings: 45 min, higher = more signal, called active from +8 up or from −8 down; also: test concentration not given here
[9] = target: NADPH oxidase 4 (Homo sapiens) (UniProt Q9NPH5); test: NOX4-dependent H2O2 signal modulators, primary screen, NOX inhibitor project, cell-based, HEK293-NOX4, tetracycline-induced, Amplex Red fluorescence (AID 1160); settings: 45 min, higher = more signal, called active from +8 up or from −8 down
[10] = target: NADPH oxidase 5 (Homo sapiens) (UniProt Q96PH1); test: NOX5-dependent H2O2 signal modulators, primary screen, NOX inhibitor project, cell-based, HEK293-NOX5, Amplex Red fluorescence (AID 1161); settings: HEK293-NOX5, ionomycin, 45 min, higher = more signal
[11] = A549 cell viability effects, profiling panel, calcein-AM fluorescence, 48 h, basal (AID 1162); settings: higher = more signal; also: test concentration not given here
[12] = adipocyte viability effects, profiling panel, cell-based, 3T3-L1 adipocytes, calcein-AM fluorescence, 48 h, basal (AID 1163); settings: 3T3-L1 adipocytes viability, higher = more signal; also: test concentration not given here
[13] = HepG2 cell viability effects, profiling panel, calcein-AM fluorescence, 48 h, basal (AID 1164); settings: higher = more signal; also: test concentration not given here
[14] = MM1S cell viability effects, profiling panel, calcein-AM fluorescence, 48 h, basal (AID 1165); settings: higher = more signal;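 also: viability of MM1S multiple myeloma cells under basal unstimulated conditions; test concentration not given here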
[15] = basal RPMI8226 viability, no added stimulus, profiling panel, cell-based, calcein-AM fluorescence, 48 h, PK04 Diversity Set (AID 1166); settings: RPMI8226 myeloma viability, higher = more signal;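 also: cells grown under basal conditions without added stimulus; test concentration not given here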
[16] = basal HepG2 mitochondrial membrane potential changes, profiling panel, cell-based, JC-1 fluorescence, 24 h, 100 nL compound (AID 1167); settings: higher = more signal; also: test concentration not given here
[17] = basal 3T3-L1 adipocyte mitochondrial potential changes, profiling panel, cell-based, JC-1 fluorescence, 3T3-L1 adipocytes, 24 h, 100 nL compound (AID 1168); settings: JC-1 mitochondrial fluorescence, higher = more signal, called active from +8 up or from −8 down; also: test concentration not given here
[18] = basal RPMI8226 mitochondrial membrane potential changes, profiling panel, cell-based, JC-1 fluorescence, 24 h, 100 nL compound (AID 1169); settings: RPMI8226 myeloma, JC-1 mitochondrial potential fluorescence, higher = more signal; also: test concentration not given here
[19] = basal MM1S mitochondrial membrane potential changes, profiling panel, cell-based, JC-1 fluorescence, 24 h, 100 nL compound (AID 1170); settings: higher = more signal; also: test concentration not given here
[20] = A549 lung cancer cell viability effects, profiling panel, resazurin fluorescence, 24 h, PK04 Diversity Set (AID 1171); settings: higher = more signal, called active from +8 up or from −8 down; also: test concentration not given here

Sequence of NADPH oxidase 2 (Homo sapiens) (P04839 whole entry, looked up): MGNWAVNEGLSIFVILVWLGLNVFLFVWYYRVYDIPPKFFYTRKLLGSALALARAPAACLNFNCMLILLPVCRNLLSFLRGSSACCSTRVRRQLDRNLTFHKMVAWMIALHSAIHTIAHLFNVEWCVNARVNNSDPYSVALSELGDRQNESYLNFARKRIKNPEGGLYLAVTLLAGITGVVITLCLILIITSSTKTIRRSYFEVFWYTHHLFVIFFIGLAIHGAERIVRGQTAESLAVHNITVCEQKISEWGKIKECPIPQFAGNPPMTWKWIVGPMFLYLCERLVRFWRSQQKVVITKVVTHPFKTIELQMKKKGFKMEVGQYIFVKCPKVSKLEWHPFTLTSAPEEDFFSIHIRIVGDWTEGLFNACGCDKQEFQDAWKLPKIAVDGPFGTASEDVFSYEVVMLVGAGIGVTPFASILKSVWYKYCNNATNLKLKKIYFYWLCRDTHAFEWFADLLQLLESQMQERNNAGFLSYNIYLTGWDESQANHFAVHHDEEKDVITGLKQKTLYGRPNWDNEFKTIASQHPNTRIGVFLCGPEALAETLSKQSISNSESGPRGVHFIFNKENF
Sequence of NADPH oxidase 5 (Homo sapiens) (Q96PH1 whole entry, looked up): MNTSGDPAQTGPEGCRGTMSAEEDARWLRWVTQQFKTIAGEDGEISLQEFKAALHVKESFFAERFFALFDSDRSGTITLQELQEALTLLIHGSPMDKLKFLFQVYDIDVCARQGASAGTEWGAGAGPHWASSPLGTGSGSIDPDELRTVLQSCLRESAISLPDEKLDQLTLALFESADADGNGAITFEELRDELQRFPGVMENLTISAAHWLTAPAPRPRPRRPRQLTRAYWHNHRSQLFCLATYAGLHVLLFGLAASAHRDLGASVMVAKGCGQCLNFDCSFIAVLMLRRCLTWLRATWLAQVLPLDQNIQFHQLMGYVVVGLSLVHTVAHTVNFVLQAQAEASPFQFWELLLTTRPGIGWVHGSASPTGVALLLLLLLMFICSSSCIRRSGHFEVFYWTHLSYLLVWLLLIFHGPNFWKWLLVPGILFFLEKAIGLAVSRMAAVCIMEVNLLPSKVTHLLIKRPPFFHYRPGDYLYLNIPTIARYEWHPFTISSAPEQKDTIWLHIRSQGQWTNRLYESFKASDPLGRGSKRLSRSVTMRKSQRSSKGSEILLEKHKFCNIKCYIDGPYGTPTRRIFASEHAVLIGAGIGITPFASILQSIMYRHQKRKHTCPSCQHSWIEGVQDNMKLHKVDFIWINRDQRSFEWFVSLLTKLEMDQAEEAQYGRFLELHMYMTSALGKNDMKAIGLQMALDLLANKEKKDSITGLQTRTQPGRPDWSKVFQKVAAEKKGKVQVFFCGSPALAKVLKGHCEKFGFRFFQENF
Sequence of NADPH oxidase 4 (Homo sapiens) (Q9NPH5 whole entry, looked up): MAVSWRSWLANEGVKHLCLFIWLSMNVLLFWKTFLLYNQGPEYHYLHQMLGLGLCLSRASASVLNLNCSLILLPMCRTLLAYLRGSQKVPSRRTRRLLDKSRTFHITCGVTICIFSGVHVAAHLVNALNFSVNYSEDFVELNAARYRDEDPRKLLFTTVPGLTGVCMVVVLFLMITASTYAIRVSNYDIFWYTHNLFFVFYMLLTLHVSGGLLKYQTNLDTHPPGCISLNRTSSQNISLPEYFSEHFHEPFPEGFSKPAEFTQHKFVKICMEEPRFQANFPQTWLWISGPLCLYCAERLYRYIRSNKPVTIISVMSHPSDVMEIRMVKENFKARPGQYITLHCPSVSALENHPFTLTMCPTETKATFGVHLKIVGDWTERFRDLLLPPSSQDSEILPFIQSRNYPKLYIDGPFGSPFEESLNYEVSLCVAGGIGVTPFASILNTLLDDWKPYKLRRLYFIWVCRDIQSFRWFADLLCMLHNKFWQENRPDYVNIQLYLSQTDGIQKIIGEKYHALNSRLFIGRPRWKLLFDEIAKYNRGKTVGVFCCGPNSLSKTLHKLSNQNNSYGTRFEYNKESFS

Row | Structure (SMILES) | z-score [1] | composite z-score [2] | z-score [3] | z-score [4] | z-score [5] | z-score [6] | z-score [7] | z-score [8] | z-score [9] | z-score [10] | z-score [11] | z-score [12] | z-score [13] | z-score [14] | z-score [15] | z-score [16] | z-score [17] | z-score [18] | z-score [19] | z-score [20]
1 | CC(C)CNC(=O)[C@@H]1c2ccccc2C(=O)N(C2Cc3ccccc3C2)[C@H]1c1ccc(CO)cc1 | 1.93 (inactive) | 0.0861 | 3.11 (inactive) | 0.693 (inactive) | 1.18 (inactive) | 0.232 (inactive) | 0.0629 | 0.182 (inactive) | 1.12 (inactive) | 0.105 | 2.03 | 0.319 | 1.74 | 0.0933 | 0.362 | 3.2 | 0.228 (inactive) | -0.836 | 0.00489 | 0.797 (inactive)
2 | CN1C=C(C(=O)OCCS(C)(=O)=O)C(C(=O)OCCS(C)(=O)=O)=CC(CCCO)=CC1c1ccc(CN2CCCC2)cc1 (stereo not given) | 0.0837 (inactive) | 0.546 | 1.39 (inactive) | -0.162 (inactive) | -0.203 (inactive) | 0.0374 (inactive) | -0.0029 | 0.526 (inactive) | 0.0702 (inactive) | -1.65 | 1.46 | -2.48 | 1.81 | 0.101 | -0.268 | 1.82 | -0.469 (inactive) | 1.33 | -0.394 | 0.0251 (inactive)
3 | O=C1O[C@@H](c2ccccc2)[C@@H](c2ccccc2)N2[C@@H](c3ccc(OCCO)cc3)[C@]3(C(=O)Nc4ccc(C#CCCO)cc43)[C@@H](C(=O)Nc3nc4ccccc4s3)[C@H]12 | 2.3 (inactive) | 0.573 | 1.01 (inactive) | -0.0042 (inactive) | -1.53 (inactive) | -1.15 (inactive) | 0.922 | 0.762 (inactive) | 0.868 (inactive) | 1.52 | 0.0652 | 0.794 | -0.354 | -0.267 | -0.0767 | -3.09 | 1.57 (inactive) | -1.06 | -1.49 | 1.58 (inactive)
4 | CC(C)[C@@H](C(=O)O)n1cc(-c2ccccc2)nn1 | -1.08 (inactive) | 0.241 | 0.354 (inactive) | 0.217 (inactive) | -0.406 (inactive) | 0.0394 (inactive) | -0.299 | -0.7 (inactive) | 0.521 (inactive) | -0.167 | -0.633 | -0.582 | -0.354 | -0.117 | -0.887 | -1.36 | -1.2 (inactive) | 0.00787 | 0.00093 | -0.423 (inactive)
5 | CCCC[C@@H](O)C1=C(COC)Cn2c(=O)n(-c3ccccc3)c(=O)n2[C@H]1CO | 4.01 (inactive) | -0.224 | -0.0913 (inactive) | -0.696 (inactive) | -0.304 (inactive) | -2.74 (inactive) | 1.9 | -1.55 (inactive) | 0.208 (inactive) | 0.716 | 0.281 | 0.122 | 0.166 | 0.103 | 0.337 | 0.376 | -0.301 (inactive) | -0.197 | 0.794 | -0.783 (inactive)
6 | CO[C@H]1O[C@H](CO)[C@@H](OC(=O)Nc2ccc(C(F)(F)F)cc2)[C@H](OC(=O)Nc2ccccc2-c2ccccc2)[C@H]1OC(=O)Nc1ccccc1-c1ccccc1 | -1.16 (inactive) | 0.398 | 3.1 (inactive) | 1.18 (inactive) | -2.21 (inactive) | 1.16 (inactive) | -0.413 | -3.25 (inactive) | -1.07 (inactive) | -0.439 | -4.38 | 0.158 | -5.26 | -3.52 | -3.98 | 0.235 | 0.0902 (inactive) | -0.867 | -1.76 | -6.26 (inactive)
7 | CCCCC(=C=CC[C@@H](O)c1cccc(OCCO)c1)C[C@@H](O)COCc1ccccc1 | 1.76 (inactive) | -0.101 | 16.3 (active) | 1.3 (inactive) | 0.605 (inactive) | -1.07 (inactive) | 2.58 | -1.61 (inactive) | -1.01 (inactive) | -2.47 | 1.1 | 1.79 | 1.3 | -1.21 | 0.286 | -0.0343 | 0.436 (inactive) | -0.785 | -0.91 | -0.0721 (inactive)
8 | CCCCCCc1nc(-c2ccc(OC)nc2)cc2c1[Si](C(C)C)(C(C)C)OC2 | -0.45 (inactive) | -0.103 | 2.62 (inactive) | 0.0409 (inactive) | -0.484 (inactive) | -0.179 (inactive) | 0.366 | -4.66 (inactive) | -2.14 (inactive) | -4.22 | -0.848 | 0.608 | 0.238 | -2.15 | -3.11 | -1.91 | -0.191 (inactive) | -0.791 | -0.368 | 0.552 (inactive)
9 | COCCOC(=O)N1C(=O)[C@@]2(c3ccccc31)[C@H](c1ccc(OCCO)cc1)N1[C@H](c3ccccc3)[C@H](c3ccccc3)OC(=O)[C@H]1[C@@H]2C(=O)N1CCN(c2ncccn2)CC1 | 0.118 (inactive) | 0.547 | 22.1 (active) | 6.25 (inactive) | 1.4 (inactive) | 1.56 (inactive) | 0.0018 | 1.19 (inactive) | 0.262 (inactive) | 0.618 | -0.158 | 1.39 | -0.29 | -1.12 | -1.12 | 1.03 | 0.358 (inactive) | 0.1 | -1.1 | 0.345 (inactive)
